Giardia FBPA inh = inhibitors of Giardia lamblia fructose-1,6-bisphosphate aldolase; Potency, µM (titrated, usually from 59.6 µM), hits mostly inhibitors; purified Giardia FBPA; 0.71% of 290,000 active; AID 2451; further: nearly all actives have a fitted effect of over 55% in size
Target sequence (A8B2U2 whole entry, looked up): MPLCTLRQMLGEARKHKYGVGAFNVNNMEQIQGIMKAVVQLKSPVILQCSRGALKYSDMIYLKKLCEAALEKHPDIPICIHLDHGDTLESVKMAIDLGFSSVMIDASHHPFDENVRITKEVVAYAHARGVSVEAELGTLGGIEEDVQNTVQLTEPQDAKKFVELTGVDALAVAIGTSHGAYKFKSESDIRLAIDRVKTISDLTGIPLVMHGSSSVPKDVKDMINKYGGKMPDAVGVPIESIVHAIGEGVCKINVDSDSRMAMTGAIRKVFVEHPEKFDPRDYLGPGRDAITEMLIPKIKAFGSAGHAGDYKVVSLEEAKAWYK
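Giardia FBPA (40 nM reagent) was preincubated 10 min at RT with compound (up to 57.5 uM final), then substrate plus GAPDH/TPI/NAD/arsenate coupling system with diaphorase/resazurin was added; resorufin fluorescence (525/598 nm) was read after 20 min.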
TbPYK inhibitor = T. brucei pyruvate kinase inhibition. Q57TT1. TbPYK enzyme, Kinase-Glo Plus ATP luminescence, 45 min. Potency, µM (series often up to 76.8 µM), most hits filed as inhibitors. 0.12% of 410,000 active. AID 624173; further: nearly all actives have a fitted effect of over 50% in size
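Screened from lowest to highest concentration, compounds were pinned into TbPYK/substrate mixtures, and ADP (130 uM final) was added. Plates sat at room temperature for 45 min prior to Kinase-Glo Plus detection by luminescence.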
Shiga toxin inh = blocks Shiga toxin action in Vero cells | Vero cells, Shiga toxin protein synthesis inhibition reporter | inhibition, % at 38.7 µM | 9.2% of 290,000 active; in the data active means inhibition mostly above about 28%, no sharp cut-off; inactive means mostly below about 43%
Cycloheximide cs = affects cycloheximide protein synthesis inhibition readout, counter-screen. cell reporter, cycloheximide protein synthesis inhibition counterscreen. max response, %. 12% of 300,000 active; in the data active means max response mostly above about 13%, no sharp cut-off; inactive means mostly below about 14%; further: read at 38.3 µM for the half of the compounds with a filed dose
RE007 growth inh = less growth of the S. pombe RE007 Vpr strain | AID 651644 | 0.21% of 360,000 active | S. pombe RE007 Vpr strain, BacTiter-Glo ATP luminescence, 24 h | Potency, µM (titrated, usually from 92.2 µM), most hits filed as inhibitors; active means well fitted falling curve with a large enough effect; inconclusive means small, poorly fitted or top-dose-only effect; inactive means no such curve, though single readings can be large or run the other way; further: nearly all actives have a fitted effect of over 50% in size
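Fission yeast strain RE007, carrying one chromosomally integrated HIV-1 vpr copy, was seeded at OD 0.01 in PMG+AL medium with 23 nL pinned compound. After 24 h at 30 °C and 99% humidity, viability was read by BacTiter-Glo luminescence.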
LmPK inhibitor = LmPK (Leishmania mexicana) enzyme inhibition | Q27686 | purified LmPK, Kinase-Glo ATP luminescence, 1 h | Potency, µM (highest dose often 57.5 µM), usual class: inhibitors | 0.37% of 290,000 active | AID 1721
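Pyruvate kinase activity monitored as ATP production (luciferase luminescence). Conditions: 0.1 nM enzyme, 0.5 mM PEP, 0.1 mM ADP, 1 h, RT; normalized against uninhibited and no-enzyme wells.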
Numbers stand for hits; i = inactive; ? = inconclusive; nt = no result given; [ ] = remark or other dose. This is one part of a sample in which hits are shown more often than they occur. Unless noted, the call rests on the fitted dose curve; in most records, active means well fitted curve in the direction sought with a large enough effect; inconclusive means small, poorly fitted or top-dose-only effect, or another doubt; inactive means no such curve, though single readings can be large; an effect the other way counts as inactive or inconclusive.

SMILES	Giardia FBPA inh	TbPYK inhibitor	Shiga toxin inh	Cycloheximide cs	RE007 growth inh	LmPK inhibitor
Cc1ccc(C(=O)N2CCc3cc(CNC(=O)c4ccnn4C)ccc32)cc1	nt	i	nt	nt	nt	nt
CCOC(=O)N1CCN(CCC(=O)c2ccc(Cl)cc2)CC1	i	i	i	i	32µM	i
CC12CCC(=O)N1C(C(=O)Nc1nc3c(F)cc(F)cc3s1)CS2 (configuration not stated)	nt	i	i	21	i	i
O=C(O)c1cc(N/N=C/c2ccc(-c3ccccc3)cc2)ccc1Cl	i	i	131.9	99.5	i	i
CN(Cc1ccccc1)C(=O)C1CCN(S(=O)(=O)Cc2ccccc2)CC1	nt	i	nt	nt	nt	nt
COc1ccc(S(=O)(=O)N(n2c(C)nnc2-n2nc(C)cc2C)S(=O)(=O)c2ccc(OC)cc2)cc1	?	i	i	21	i	i
Cc1cccc(C)c1NC(=O)C(=O)NCC(c1ccc2c(c1)OCO2)N1CCN(C)CC1 (configuration not stated)	nt	i	nt	nt	nt	nt
Cc1ccc(NC(=O)Nc2nnc(-c3ccccc3)o2)cc1	i	i	77	51	i	i
CC(C)c1ccc(S(=O)(=O)/N=C2\C=C(NS(=O)(=O)c3ccccc3)C(=O)c3ccccc32)cc1	?	i	i	i	?	i
CC(=O)Nc1nnc(-c2ccc3c(c2)CCCC3)o1	i	i	65	46	i	i
Cc1cccc(OCC(=O)Nc2nccs2)c1C	i	i	67	67	i	i
CC(Sc1nc(N)cc(=O)[nH]1)C(=O)N1CCOCC1 (configuration not stated)	nt	i	nt	nt	i	nt
COc1ccc(-c2cc(=O)c3c(O)cc(O)cc3o2)cc1O	i	nt	70	34	nt	nt
Cc1nc(-c2ccc(C(=O)Nc3cccc(F)c3)cc2)cs1	i	i	17.7	16.9	i	i
COCCN1CCN(C(=O)c2cc(COc3ccc(F)cc3F)on2)CC1	i	i	i	i	?	i
C/C(=N\NC(=O)c1ccc(Cl)cc1)c1ccc(N2CCOCC2)cc1	i	i	i	25	i	i
Cc1c(C(=O)N2CCCCCC2)c(S(=O)(=O)N(Cc2ccccc2)C(C)(C)C)c(C)n1C	nt	i	nt	nt	nt	nt
O=C(Nc1cccc(C(F)(F)F)c1)Nc1ccon1	i	i	i	i	i	i
Fc1ccc(NC(=S)NNc2ncc(C(F)(F)F)cc2Cl)c(F)c1	i	i	48	i	i	i
COc1cc(CC(=O)Nc2ccc3nc(C)sc3c2)cc(OC)c1OC	i	i	i	i	i	i
COc1cc(/C=N/NC(=O)c2ccncc2)ccc1O	i	i	i	i	i[18.4 µM]	i
Cc1ccc(CNC(=O)c2ccc3nc(N4CCCCC4)sc3c2)cc1	nt	i	nt	nt	nt	nt
Brc1ccccc1/C=N/Nc1ccccn1	i	i	50.9	23.8	i	i
Cc1ccc(NC(=O)c2ccc3c(c2)C(=O)N(CC2CCCO2)C3=O)cc1C (configuration not stated)	i	i	67	45	i	i
CC(=O)c1ccc(-n2c(C)ccc2-c2ccccc2)cc1	i	i	i	29	?	i
SMILES	Giardia FBPA inh	TbPYK inhibitor	Shiga toxin inh	Cycloheximide cs	RE007 growth inh	LmPK inhibitor
COc1cccc(NC(=O)Nc2nc(SC(C)(C)C)ns2)c1	i	i	nt	25	i	i
Oc1ccc(N=Nc2n[nH]c(-c3ccc(Cl)cc3)n2)cc1	i	i	81.6	22.6	i	i
O=[N+]([O-])c1ccc(S(=O)(=O)N/N=C/c2cccs2)cc1	i	i	27.2	19.8	i	i
O=c1c(-c2ccc(Cl)cc2)nc2cnc(N3CCNCC3)nc2n1-c1ccccc1	i	nt	nt	nt	nt	nt
Cc1ccc(NC(=O)CCNC(=O)c2ccc(Br)cc2)nc1	i	i	56.3	17.9	i	i
Fc1ccc(-c2csc(N3CCOCC3)n2)cc1	i	i	51.4	39.2	?	i
O=C(CN1C(=O)C(=O)N(C2CCCC2)C1=O)Nc1ccc([N+](=O)[O-])cc1	nt	i	nt	nt	?	nt
CCCSc1nc2sc3c(c2c(=O)n1-c1ccc(C)c(Cl)c1)CCN(C(C)=O)C3	nt	i	nt	nt	nt	nt
CSc1ncc(C(=O)Nc2ccccc2)cn1	i	i	i	i	i	i
O=C(Nc1cccc(F)c1)Nc1ccnn1C1CCN(C(=O)c2ccccn2)CC1	nt	i	42.1	23.0	i	i
O=C(COc1ccc(F)cc1)Nc1nccs1	i	i	51	33	i	?
CCC(=O)Nc1nnc(/C=C/c2ccc(OC)cc2)s1	i	i	55	32	i	i
Cc1ccc(C(C(=O)NC2CCCCC2)N(C(=O)CCCC(=O)Nc2ccccn2)c2ccc3c(c2)OCCO3)cc1 (configuration not stated)	i	i	i	10.6	i	i
COCCCNc1nc2c(-c3ccc(C)cc3)nnn2c2ccccc12	i	i	71.8	38.5	i	i
O=C(NN=C1CCCCCCC1)c1ccc(F)cc1	i	i	76.4	24.0	i	i
Cc1ccc(SCCNCc2ccco2)cc1	?	i	i	14	i	i
Cc1cc(C)cc(NC(=O)CSc2nc3c([nH]c4ccccc43)c(=O)n2-c2ccc(F)cc2)c1	nt	i	nt	nt	nt	nt
COc1ccc(C(=O)/C=C/Nc2cc(C)on2)c(OC)c1	i	i	i	25	?	i
N#Cc1nc(-c2ccco2)oc1N1CCCC1	i	i	i	i	i	i
CCOC(=O)Nc1cc(Br)c2c(c1)OCCO2	i	i	i	33.6	i	i
O=C(O)c1ccc(OCc2ccc(C(=O)O)o2)cc1	i	i	i	14.8	i	i
O=C(NCc1ccccn1)Nc1ccc(F)c(Cl)c1	i	i	i	i	i	i
O=c1c(-c2cccs2)nc2ccccc2n1C(c1ccccn1)c1nc2ccccc2[nH]1 (configuration not stated)	nt	nt	nt	nt	i	nt
S=c1nc(COc2ccccc2)[nH]c2ccccc12	i	i	116	58	nt	i
O=C1CCC(CCC(=O)N2CCCC(C(=O)c3cccc(C(F)(F)F)c3)C2)=NN1 (configuration not stated)	i	i	i	11	i	i
SMILES	Giardia FBPA inh	TbPYK inhibitor	Shiga toxin inh	Cycloheximide cs	RE007 growth inh	LmPK inhibitor
Cc1ccc2nc3sc(C(=O)N4CCOCC4)c(N)c3cc2c1	i	i	54	30	i	i
Cc1ccc(C(=O)Nc2ccc(F)cc2)o1	i	i	32	i	i	i
COc1ccccc1N1CCN(S(=O)(=O)c2ccc(Cl)s2)CC1	i	i	i	16.4	i	i
CC(=O)c1c(C)[nH]c(C(=O)Nc2cccc(S(=O)(=O)N(C)C)c2)c1C	i	i	i	31	i	i
CN(C)C(=O)COC(=O)/C=C/c1ccccc1[N+](=O)[O-]	i	i	i	i	i	i
O=C(/C=C/c1ccc(S(=O)(=O)NCc2ccco2)cc1)NCc1cccc(Cl)c1	i	i	46	29	i	i
Cc1ccn(-c2cc(O)c(-n3ccc(C)n3)cc2O)n1	i	i	i	14	i	i
N/C(=N\c1nc2ccccc2o1)NC(=O)c1ccc([N+](=O)[O-])cc1	i	i	i	i	i	i
COc1ccc(CC(=O)Nc2cc(S(=O)(=O)N3CCCCC3)ccc2OC(C)C)cc1OC	nt	i	nt	nt	i	nt
O=C(NCc1ccc2c(c1)OCO2)c1ccc(COc2cc(Cl)ccc2Cl)o1	i	i	i	i	i	i
CCOc1ccc(N(CC(=O)Nc2ccccc2)S(C)(=O)=O)cc1	i	i	50	19	i	i
O=C(COC(=O)c1ccc(Cl)nc1)NCCc1ccc(Cl)cc1	nt	i	nt	nt	i	nt
